Compound activity (PubChem)
The list is not random: actives were taken first. Their share in the collection is about 4.7%.
PfHsp90 yeast 2: growth inhibition of yeast expressing Plasmodium Hsp90; inhibition, % at 9.4 µM; S. cerevisiae expressing PfHsp90, BacTiter-Glo ATP, 48 h; yeast lacking PDR1 and PDR3 efflux regulators; AID 504621; hit rate 0.32% among 310,000;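 active means every replicate shows inhibition above about 80%, whatever the replicate mean, limit read from the data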;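 further: 0% = DMSO neutral controls and 100% = 20 µM radicicol positive controls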
TIM10 inh: inhibits growth of TIM10 yeast strain | inhibition, % at 10 µM | AID 463195 | S. cerevisiae TIM10 strain growth, BacTiter-Glo luminescence, 24 h | hit rate 1.4% among 330,000;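 active means inhibition of 40% or more at the single tested concentration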;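 further: wild-type TIM10 isogenic control strain grown at permissive 25 °C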
tim23-1 inh: tim23-1 yeast growth inhibition | inhibition, % at 20 µM | hit rate 1.3% among 330,000 | S. cerevisiae tim23-1 growth, BacTiter-Glo luminescence, 24 h;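 active means growth inhibition of the mutant yeast at or above 50%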;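 further: temperature-sensitive mutant grown at 25 °C; plate controls were DMSO-treated mutant yeast for no effect and medium wells lacking yeast for full effect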
SKKanGAS inh: inhibitors of SKKanGAS S. pyogenes growth in kanamycin (SK-promoter or general growth effect); BacTiter-Glo, 6 h; hit rate 1.3% among 300,000; AID 1662; inhibition, % at 7.5 µM;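 active means mean replicate score, as percent of positive control median, at least 50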;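 further: strain carries kanamycin resistance gene driven by streptokinase promoter and grows in 40 µg/ml kanamycin; loss of luminescence reflects streptokinase promoter inhibition or plain growth inhibition; 0% = median of DMSO wells and 100% = positive control at its reference dose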
EBI2 antag: blocks human EBI2 receptor beta-arrestin signaling | P32249 | EBI2 beta-arrestin recruitment, luminescence, 7a,25-OHC stimulated | inhibition, % at 5 µM | hit rate 0.81% among 360,000 | AID 651636; in the data active means inhibition above about 38%;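 further: enzyme fragment complementation signal reports receptor beta-arrestin coupling in cells; 0% = agonist plus DMSO wells and 100% = wells without agonist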
Target sequence (P32249 whole entry, looked up, the tested form may be a part): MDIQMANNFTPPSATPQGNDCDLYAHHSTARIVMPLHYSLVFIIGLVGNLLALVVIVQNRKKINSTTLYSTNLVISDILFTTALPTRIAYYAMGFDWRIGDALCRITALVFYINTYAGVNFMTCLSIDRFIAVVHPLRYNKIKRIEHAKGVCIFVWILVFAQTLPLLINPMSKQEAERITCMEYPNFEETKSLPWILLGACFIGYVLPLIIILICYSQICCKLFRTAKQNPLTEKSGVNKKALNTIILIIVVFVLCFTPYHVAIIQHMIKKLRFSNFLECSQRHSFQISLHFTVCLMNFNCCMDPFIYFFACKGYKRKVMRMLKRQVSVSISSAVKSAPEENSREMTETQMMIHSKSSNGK
tim10-1 inh: growth inhibitors of tim10-1 mutant yeast; S. cerevisiae tim10-1 ts strain growth, BacTiter-Glo, 24 h; inhibition, % at 20 µM; hit rate 2.2% among 330,000; AID 463190;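 active means inhibition of at least 40%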;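 further: mutant grown at 25 °C; 0% = DMSO wells with yeast and 100% = wells holding no yeast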
* = called active by the depositor; · = not tested or not shown.

SMILES	PfHsp90 yeast 2	TIM10 inh	tim23-1 inh	SKKanGAS inh	EBI2 antag	tim10-1 inh
O=C(NN=Cc1c(O)ccc2ccccc12)c1ccc2c(c1)OCO2	0.8	-10.8	6.0	·	0.2	5.7
NS(=O)(=O)c1ccc(NC(=O)COC(=O)Cc2c[nH]c3ccccc23)cc1	2.4	-2.5	7.4	·	-3.0	13.4
O=S(=O)(/C=C/C=C/S(=O)(=O)c1ccccc1)c1ccccc1	1.8	·	·	·	53.7*	·
CN1CCN(C(=O)CCCN2C(=O)/C(=C/c3ccccc3)SC2=S)CC1	-9.1	26.2	28.5	2.0	0.5	8.2
O=C(CN1C(=O)COc2ccc(S(=O)(=O)N3CCCCC3)cc21)NCc1ccc(F)cc1	-12.8	2.2	12.1	103.4*	10.5	-3.4
N=C1SC(c2ccccc2)C(=O)N1c1ncc(Cc2ccccc2Cl)s1 (stereo not drawn)	-55.6	33.4	27.9	116.2*	2.2	32.6
CC1=CC(=O)C=C(C)C1=NOS(=O)(=O)c1ccccc1	106.5*	·	·	-1.5	-7.3	·
CC(C)=CCc1c(O)cc2oc3c(CC=C(C)C)c(O)c(O)c(CC=C(C)C)c3c(=O)c2c1O	13.0	-4.3	15.4	100.8*	0.1	13.4
O=C(Cn1cnc([N+](=O)[O-])c1)Nc1ccc(Cl)cc1Cl	·	·	·	·	1.6	·
C=CCNC(=O)/C(C#N)=C/c1cn(-c2ccccc2)nc1-c1ccc(OC)c([N+](=O)[O-])c1	-9.4	·	·	6.5	34.4	·
CCCOc1ccc(/C=N/NC(=S)Nc2ccccc2[N+](=O)[O-])c(O)c1	·	·	·	101.9*	·	·
COCCn1c(SCC(=O)Nc2ccc(F)cc2)nc2c([nH]c3ccccc32)c1=O	6.1	2.9	8.4	50.8*	8.0	16.0
Cc1cccc(-c2ncc(CN3CCCC(CO)(Cc4ccccc4C)C3)cn2)c1 (stereo not drawn)	-40.3	28.4	10.0	-1.0	20.6	21.9
CC(=O)Nc1ccc(CN(C)c2c(C)nc3ccc(C(=O)N4CCN(C(C)=O)CC4)cn23)cc1	·	·	·	·	0.6	·
COC(=O)/C(C#N)=C/c1c(N2CCN(c3ccccc3)CC2)nc2ccccn2c1=O	-13.6	21.5	24.7	1.2	14.8	18.3
O=C(COC(=O)c1ccc(CSc2ccc(Cl)cc2)cc1)Nc1ccccc1	-4.8	8.0	15.1	7.9	-8.4	6.8
O=C1C(F)=CC(COC(c2ccccc2)(c2ccccc2)c2ccccc2)OC1n1cc(F)c(=O)[nH]c1=O (stereo not drawn)	101.9*	·	·	·	-5.9	·
O=C(NCC(=O)N(c1ccccc1)C(C(=O)NC1CCCCC1)c1ccncc1)c1ccco1 (stereo not drawn)	-5.0	-10.2	2.8	-5.7	-6.3	9.4
Cc1c(N/N=C(\C#N)C(=O)c2ccccc2)c(=O)n(-c2ccccc2)n1C	18.3	·	·	65.2*	10.3	·
CC(C)(C)c1csc(NC(=O)c2cccnc2)n1	-1.3	1.1	9.2	-4.6	2.9	-9.5
Cc1cccc(NC(=O)c2nc[nH]c2C(=O)N[C@@H](Cc2ccccc2)C(=O)OC(C)(C)C)c1	0.8	10.7	25.5	98.2*	-55.6	11.1
COc1cc2sc3cc(NCc4ccc5c(c4)OCO5)ccc3c(=O)c2cc1OC	-5.3	21.1	23.8	·	10.5	12.8
C=C(C)COc1ccc(-c2[nH]ncc2Oc2ccccc2OCC)c(O)c1	-23.0	-5.7	16.3	76.5*	-2.8	30.3
CCCN(C1CCS(=O)(=O)C1)S(=O)(=O)c1ccc(F)cc1 (stereo not drawn)	-0.1	5.4	4.9	·	1.7	0.3
CC(=O)OCC1CCCC2=C(C)C(=O)CCC21COC(C)=O (stereo not drawn)	22.8	-11.4	7.8	-7.9	-1.1	-5.8
SMILES	PfHsp90 yeast 2	TIM10 inh	tim23-1 inh	SKKanGAS inh	EBI2 antag	tim10-1 inh
CC1CC(=O)C=C(O)C1C(=O)OC(C)(C)C (stereo not drawn)	7.0	5.0	2.8	1.9	14.7	-2.3
COc1cc(/C=C/C(=O)Nc2ccc(C(C)=O)cc2)cc(OC)c1OC	7.9	11.1	27.1	-5.4	-17.3	34.1
Cc1c(C(=O)NCCSCc2cccc(C(F)(F)F)c2)cnn1-c1ccc(Cl)cc1	84.0*	3.6	43.7	14.3	15.0	4.1
Cn1cccc1C(=O)Nc1nc(-c2ccccn2)cs1	-28.3	4.5	23.0	81.4*	5.0	0.8
COc1ccc(C(=O)C2CCCN(C(=O)c3ccc(CSC)o3)C2)cc1F (stereo not drawn)	-10.6	8.8	24.2	0.6	4.4	13.9
Cc1ccc(N=Nc2ccc(O)c3ncccc23)cc1	-41.7	·	·	108.6*	8.4	·
O=C(N/N=C/c1cc(Cl)ccc1O)c1ccncc1	-0.9	1.5	40.8	98.9*	49.5*	0.9
O=C(N/N=C/c1cc(Br)ccc1O)C(=O)Nc1ccccc1OC(F)(F)C(F)F	-19.6	·	·	102.8*	26.8	·
Cc1cccc(C)c1NC(=O)CS(=O)CC(=O)NCC1OCCc2ccccc21 (stereo not drawn)	-22.9	5.4	2.0	1.0	3.6	7.4
O=Cc1ccc(OCc2nnsc2Cl)cc1	23.3	12.5	7.3	8.7	6.6	2.0
C#CCSc1cc(C(F)(F)F)nc(-c2ccccn2)n1	-8.7	13.7	24.7	-1.1	-33.6	12.2
COc1cc(CN2CCC(n3nccc3NC(=O)C3CC3)CC2)cc(OC)c1	3.9	5.4	11.2	-1.1	3.7	7.7
CCCCCCCCCCCCCCCC[N+](C)(C)Cc1ccc(F)cc1	115.2*	·	·	·	1.3	·
CC(=O)C1=C(c2ccc(Br)cc2)C(=O)c2ccccc2C1=O	101.7*	·	·	66.2*	10.8	·
O=C(Oc1c(CN2CCOCC2)cc(Cl)c2cccnc12)c1ccccc1Cl	6.7	21.8	43.6	20.5	53.0*	33.2
Cc1cc(C)c(C)c(S(=O)(=O)N2CCN(C(=O)CNC(=O)c3ccco3)CC2)c1C	12.6	7.6	13.2	·	-9.1	-2.6
CCCCN(CC)CCCNC(=O)c1ccc(CS(=O)(=O)c2ccccc2C)o1	-15.7	7.2	-2.6	-2.7	12.4	4.7
Cc1ccc2nc(-c3ccccn3)c(Nc3ccccc3C)n2c1	-1.8	21.1	-19.4	92.5*	16.2	27.1
C=CCn1c(=O)n2ncnc2c2c3c(sc21)CCCC3	-12.4	·	·	-5.9	-9.1	·
C=C(C)COc1ccc(-c2nc(N)ncc2-c2ccc(OC)c(OC)c2)c(O)c1	7.1	22.8	30.6	-3.5	34.8	22.9
CC(C)(C)OC(=O)[C@H](Cc1ccccc1)NC(=O)c1nc[nH]c1C(=O)N[C@@H](Cc1ccccc1)C(=O)OC(C)(C)C	-0.7	9.2	12.4	70.1*	-19.2	12.6
Cc1ccc(N/N=C2\CS(=O)(=O)N(C)c3ccsc32)cc1	-18.3	-3.9	44.2	101.3*	-2.6	29.7
CC(CCc1ccccc1)NC(=O)c1ccc(Br)cc1 (stereo not drawn)	111.6*	-39.0	2.7	-8.0	10.7	-11.9
CCCC(C)NC(=O)COC(=O)c1cccc(NS(C)(=O)=O)c1 (stereo not drawn)	10.7	-18.0	-0.2	-7.4	-8.4	6.1
CC(C)C[C@H](NC(=O)OC(C)(C)C)c1nnc(SCC(=O)Nc2ccc(Br)cc2)o1	28.9	4.7	4.4	9.5	19.8	12.1
O=C(Nc1ccc2snnc2c1)N1CCSCC1	·	0.1	14.4	0.4	8.6	0.3
CCOC(=O)c1ccc(Oc2cn[nH]c2-c2ccc(OCC(=O)NN)cc2O)cc1	20.9	-5.0	9.9	99.2*	-5.1	-36.9
O=C(CCCn1c(=O)[nH]c2ccccc2c1=O)NC1CCCCCC1	8.3	9.1	13.7	2.3	-2.4	16.1
COc1cccc(-c2noc(-c3ccc(Cl)nc3)n2)c1	-9.2	3.6	5.2	-17.8	7.6	20.8
